This is an account of results in PubChem BioAssay.

The target of this assay is Streptavidin (Streptomyces avidinii) (UniProt P22629). The assay can be described thus: streptavidin binders on small-molecule microarray, primary screen, artefact control for SMM compound annotation, biophysical, 635/667 nm fluorescence (AID 1147).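 Also: signal reflects streptavidin binding to arrayed compounds as a control protein.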 The settings on record: streptavidin binding, higher = more signal.
Sequence of Streptavidin (Streptomyces avidinii) (P22629 whole entry, looked up): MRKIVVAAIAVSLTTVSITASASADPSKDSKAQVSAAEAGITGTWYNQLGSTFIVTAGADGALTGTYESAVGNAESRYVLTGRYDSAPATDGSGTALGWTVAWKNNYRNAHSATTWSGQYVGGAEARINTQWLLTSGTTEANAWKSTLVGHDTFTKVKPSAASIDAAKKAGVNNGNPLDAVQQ
In turn, `COc1ccc([Si](C)(C)[C@@H]2[C@@H](CCO)O[C@]3(C(=O)N(Cc4cccc(N5CCOC5=O)c4)c4ccccc43)[C@H]2C)cc1` came in with a composite z-score of 0.424.

Molecule `CCOC(=O)C1=CC[C@H]2C(=O)N(c3ccccc3)C(=O)[C@@H]12` showed a composite z-score of 0.9.

The molecule `CCOC(=O)C[C@H]1[C@H](OC(=O)c2ccc(C(=O)c3ccccc3)cc2)[C@@H](NC(=O)Cc2ccc(OC)cc2)c2cc(OCCCO)ccc2N1C(=O)c1ccc2ccccc2n1` displayed a composite z-score of 0.619.

Consider `COC(=O)[C@@]1(Cc2ccc(F)cc2)[C@H]2c3cc(C(=O)N(C)C)n(Cc4cc(C)n(C)n4)c3C[C@H]2CN1C(=O)c1ccccc1`, for which the composite z-score turned out to be 0.678.

In the case of `CCCC[C@@H]1C[C@H]1[C@@H](NC(=O)c1cccnc1)c1ccc(Cl)cc1`, the composite z-score is -1.44.

`[N-]=[N+]=Nc1ccccc1C[C@@]1(C(=O)N2CCCCC2)N=C(c2ccc(OCCCO)cc2)O[C@@H]1c1ccccc1N=[N+]=[N-]` gave a composite z-score of 1.33.

As to `C=CCC(OC(C)=O)[C@@H]1[C@@H](N(Cc2ccc(-c3cccc(C(F)(F)F)c3)o2)C(=O)c2cccc3ccccc23)c2cc(OCCCO)ccc2N1C(=O)Cc1ccc2ccccc2c1` (stereo partly specified), the composite z-score was -0.253.

For the molecule `CCCCN1CC=CC23O[C@@H]4C=CCOC(=O)[C@@H]4[C@H]2C(=O)N(CCCCCCO)[C@@H]3C1=O` (stereo partly specified), the composite z-score is -1.35.

Take `O=C1C2C=CC(C(O)C=Cc3ccc([N+](=O)[O-])cc3)N(n3cnnc3)C2C(=O)N1Cc1ccccc1` (stereo unspecified): the composite z-score worked out at 1.1.

Consider `O=C1[C@H]2C=C(Br)[C@H](C[C@@H]2OCCCCCCO)[C@@]12CO2`, for which the composite z-score is -0.29.

`CCCCCCCCCCC(O)C1C=CC2C(=O)NC(=O)C2N1Nc1ccc(Cl)cc1Cl` (stereo unspecified): the composite z-score was -0.261.
